Assay results taken from publication PMC11024108.

What was measured:
[1] = target: Large ribosomal subunit protein uL1 (UniProt P62906); test: cross-link between two proteins; cross-linking mass spectrometry
[2] = target: Actin-related protein 2/3 complex subunit 2 (UniProt Q9CVB6); test: as above
[3] = target: Actin-related protein 2/3 complex subunit 3 (UniProt Q9JM76); test: as above
[4] = target: Histone H2B type 1-L (UniProt Q99880); test: as above
[5] = target: Histone H2B type 1-M (UniProt Q99879); test: as above
[6] = target: Actin, cytoplasmic 2 (UniProt P63261); test: as above
[7] = target: Epsin-1 (UniProt Q9Y6I3); test: as above
[8] = target: Ubiquitin-like protein NEDD8 (UniProt Q15843); test: as above
[9] = target: Large ribosomal subunit protein uL22 (UniProt Q9CPR4); test: as above
[10] = target: Histone H1.2 (UniProt P16403); test: as above
[11] = target: Large ribosomal subunit protein eL20 (UniProt Q02543); test: as above
[12] = target: T1, Serine/arginine-rich splicing factor 7 (UniProt Q16629); test: as above
T1 sequence: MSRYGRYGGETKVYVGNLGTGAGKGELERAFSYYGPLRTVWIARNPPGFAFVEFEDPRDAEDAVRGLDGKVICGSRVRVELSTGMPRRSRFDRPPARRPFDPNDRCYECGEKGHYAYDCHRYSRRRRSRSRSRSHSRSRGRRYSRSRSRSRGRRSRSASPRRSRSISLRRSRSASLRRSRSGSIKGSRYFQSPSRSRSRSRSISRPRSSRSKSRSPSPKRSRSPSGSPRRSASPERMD

[13] = target: Small ribosomal subunit protein eS8 (UniProt P62241); test: as above
[14] = target: Complex III assembly factor LYRM7 (UniProt Q5U5X0); test: cross-linking mass spectrometry
[15] = target: Malate dehydrogenase, mitochondrial (UniProt P40926); test: cross-linking mass spectrometry
[16] = target: Elongation factor 1-alpha 1 (UniProt P68104); test: cross-linking mass spectrometry
[17] = target: Histone H2B type 1-C/E/G (UniProt Q6ZWY9); test: cross-linking mass spectrometry
[18] = target: Large ribosomal subunit protein uL11 (UniProt P30050); test: cross-linking mass spectrometry
[19] = target: Large ribosomal subunit protein uL11m (UniProt Q9Y3B7); test: cross-linking mass spectrometry
[20] = target: Large ribosomal subunit protein uL5 (UniProt P62913); test: cross-linking mass spectrometry
[21] = target: Leucine-rich repeat-containing protein 59 (UniProt Q96AG4); test: cross-linking mass spectrometry
[22] = target: Poly(A) RNA polymerase, mitochondrial (UniProt Q9NVV4); test: cross-linking mass spectrometry
[23] = target: Ribosome-binding protein 1 (UniProt Q9P2E9); test: cross-linking mass spectrometry
[24] = target: Small ribosomal subunit protein uS15 (UniProt P62301); test: cross-linking mass spectrometry
[25] = target: Small ribosomal subunit protein eS27 (UniProt Q6ZWU9); test: cross-link between two proteins; cross-linking mass spectrometry
[26] = target: MICOS complex subunit MIC60 (UniProt Q16891); test: as above
[27] = target: Cytochrome c oxidase assembly factor 7 (UniProt Q96BR5); test: mass-spectrometry hit list; affinity purification or IP with mass spectrometry; cross-linking mass spectrometry
[28] = target: Mitochondrial fission 1 protein (UniProt Q9CQ92); test: cross-link between two proteins; cross-linking mass spectrometry
[29] = target: Plasma membrane calcium-transporting ATPase 2 (UniProt Q9R0K7); test: as above
[30] = target: Protein piccolo (UniProt Q9QYX7); test: as above
[31] = target: Ragulator complex protein LAMTOR4 (UniProt Q0VGL1); test: as above
[32] = target: Ras-related C3 botulinum toxin substrate 1 (UniProt P63000); test: as above
[33] = target: Small ribosomal subunit protein RACK1 (UniProt P68040); test: as above
[34] = target: Small ribosomal subunit protein eS19 (UniProt Q9CZX8); test: as above

Protein piccolo, sequence (Q9QYX7 whole entry): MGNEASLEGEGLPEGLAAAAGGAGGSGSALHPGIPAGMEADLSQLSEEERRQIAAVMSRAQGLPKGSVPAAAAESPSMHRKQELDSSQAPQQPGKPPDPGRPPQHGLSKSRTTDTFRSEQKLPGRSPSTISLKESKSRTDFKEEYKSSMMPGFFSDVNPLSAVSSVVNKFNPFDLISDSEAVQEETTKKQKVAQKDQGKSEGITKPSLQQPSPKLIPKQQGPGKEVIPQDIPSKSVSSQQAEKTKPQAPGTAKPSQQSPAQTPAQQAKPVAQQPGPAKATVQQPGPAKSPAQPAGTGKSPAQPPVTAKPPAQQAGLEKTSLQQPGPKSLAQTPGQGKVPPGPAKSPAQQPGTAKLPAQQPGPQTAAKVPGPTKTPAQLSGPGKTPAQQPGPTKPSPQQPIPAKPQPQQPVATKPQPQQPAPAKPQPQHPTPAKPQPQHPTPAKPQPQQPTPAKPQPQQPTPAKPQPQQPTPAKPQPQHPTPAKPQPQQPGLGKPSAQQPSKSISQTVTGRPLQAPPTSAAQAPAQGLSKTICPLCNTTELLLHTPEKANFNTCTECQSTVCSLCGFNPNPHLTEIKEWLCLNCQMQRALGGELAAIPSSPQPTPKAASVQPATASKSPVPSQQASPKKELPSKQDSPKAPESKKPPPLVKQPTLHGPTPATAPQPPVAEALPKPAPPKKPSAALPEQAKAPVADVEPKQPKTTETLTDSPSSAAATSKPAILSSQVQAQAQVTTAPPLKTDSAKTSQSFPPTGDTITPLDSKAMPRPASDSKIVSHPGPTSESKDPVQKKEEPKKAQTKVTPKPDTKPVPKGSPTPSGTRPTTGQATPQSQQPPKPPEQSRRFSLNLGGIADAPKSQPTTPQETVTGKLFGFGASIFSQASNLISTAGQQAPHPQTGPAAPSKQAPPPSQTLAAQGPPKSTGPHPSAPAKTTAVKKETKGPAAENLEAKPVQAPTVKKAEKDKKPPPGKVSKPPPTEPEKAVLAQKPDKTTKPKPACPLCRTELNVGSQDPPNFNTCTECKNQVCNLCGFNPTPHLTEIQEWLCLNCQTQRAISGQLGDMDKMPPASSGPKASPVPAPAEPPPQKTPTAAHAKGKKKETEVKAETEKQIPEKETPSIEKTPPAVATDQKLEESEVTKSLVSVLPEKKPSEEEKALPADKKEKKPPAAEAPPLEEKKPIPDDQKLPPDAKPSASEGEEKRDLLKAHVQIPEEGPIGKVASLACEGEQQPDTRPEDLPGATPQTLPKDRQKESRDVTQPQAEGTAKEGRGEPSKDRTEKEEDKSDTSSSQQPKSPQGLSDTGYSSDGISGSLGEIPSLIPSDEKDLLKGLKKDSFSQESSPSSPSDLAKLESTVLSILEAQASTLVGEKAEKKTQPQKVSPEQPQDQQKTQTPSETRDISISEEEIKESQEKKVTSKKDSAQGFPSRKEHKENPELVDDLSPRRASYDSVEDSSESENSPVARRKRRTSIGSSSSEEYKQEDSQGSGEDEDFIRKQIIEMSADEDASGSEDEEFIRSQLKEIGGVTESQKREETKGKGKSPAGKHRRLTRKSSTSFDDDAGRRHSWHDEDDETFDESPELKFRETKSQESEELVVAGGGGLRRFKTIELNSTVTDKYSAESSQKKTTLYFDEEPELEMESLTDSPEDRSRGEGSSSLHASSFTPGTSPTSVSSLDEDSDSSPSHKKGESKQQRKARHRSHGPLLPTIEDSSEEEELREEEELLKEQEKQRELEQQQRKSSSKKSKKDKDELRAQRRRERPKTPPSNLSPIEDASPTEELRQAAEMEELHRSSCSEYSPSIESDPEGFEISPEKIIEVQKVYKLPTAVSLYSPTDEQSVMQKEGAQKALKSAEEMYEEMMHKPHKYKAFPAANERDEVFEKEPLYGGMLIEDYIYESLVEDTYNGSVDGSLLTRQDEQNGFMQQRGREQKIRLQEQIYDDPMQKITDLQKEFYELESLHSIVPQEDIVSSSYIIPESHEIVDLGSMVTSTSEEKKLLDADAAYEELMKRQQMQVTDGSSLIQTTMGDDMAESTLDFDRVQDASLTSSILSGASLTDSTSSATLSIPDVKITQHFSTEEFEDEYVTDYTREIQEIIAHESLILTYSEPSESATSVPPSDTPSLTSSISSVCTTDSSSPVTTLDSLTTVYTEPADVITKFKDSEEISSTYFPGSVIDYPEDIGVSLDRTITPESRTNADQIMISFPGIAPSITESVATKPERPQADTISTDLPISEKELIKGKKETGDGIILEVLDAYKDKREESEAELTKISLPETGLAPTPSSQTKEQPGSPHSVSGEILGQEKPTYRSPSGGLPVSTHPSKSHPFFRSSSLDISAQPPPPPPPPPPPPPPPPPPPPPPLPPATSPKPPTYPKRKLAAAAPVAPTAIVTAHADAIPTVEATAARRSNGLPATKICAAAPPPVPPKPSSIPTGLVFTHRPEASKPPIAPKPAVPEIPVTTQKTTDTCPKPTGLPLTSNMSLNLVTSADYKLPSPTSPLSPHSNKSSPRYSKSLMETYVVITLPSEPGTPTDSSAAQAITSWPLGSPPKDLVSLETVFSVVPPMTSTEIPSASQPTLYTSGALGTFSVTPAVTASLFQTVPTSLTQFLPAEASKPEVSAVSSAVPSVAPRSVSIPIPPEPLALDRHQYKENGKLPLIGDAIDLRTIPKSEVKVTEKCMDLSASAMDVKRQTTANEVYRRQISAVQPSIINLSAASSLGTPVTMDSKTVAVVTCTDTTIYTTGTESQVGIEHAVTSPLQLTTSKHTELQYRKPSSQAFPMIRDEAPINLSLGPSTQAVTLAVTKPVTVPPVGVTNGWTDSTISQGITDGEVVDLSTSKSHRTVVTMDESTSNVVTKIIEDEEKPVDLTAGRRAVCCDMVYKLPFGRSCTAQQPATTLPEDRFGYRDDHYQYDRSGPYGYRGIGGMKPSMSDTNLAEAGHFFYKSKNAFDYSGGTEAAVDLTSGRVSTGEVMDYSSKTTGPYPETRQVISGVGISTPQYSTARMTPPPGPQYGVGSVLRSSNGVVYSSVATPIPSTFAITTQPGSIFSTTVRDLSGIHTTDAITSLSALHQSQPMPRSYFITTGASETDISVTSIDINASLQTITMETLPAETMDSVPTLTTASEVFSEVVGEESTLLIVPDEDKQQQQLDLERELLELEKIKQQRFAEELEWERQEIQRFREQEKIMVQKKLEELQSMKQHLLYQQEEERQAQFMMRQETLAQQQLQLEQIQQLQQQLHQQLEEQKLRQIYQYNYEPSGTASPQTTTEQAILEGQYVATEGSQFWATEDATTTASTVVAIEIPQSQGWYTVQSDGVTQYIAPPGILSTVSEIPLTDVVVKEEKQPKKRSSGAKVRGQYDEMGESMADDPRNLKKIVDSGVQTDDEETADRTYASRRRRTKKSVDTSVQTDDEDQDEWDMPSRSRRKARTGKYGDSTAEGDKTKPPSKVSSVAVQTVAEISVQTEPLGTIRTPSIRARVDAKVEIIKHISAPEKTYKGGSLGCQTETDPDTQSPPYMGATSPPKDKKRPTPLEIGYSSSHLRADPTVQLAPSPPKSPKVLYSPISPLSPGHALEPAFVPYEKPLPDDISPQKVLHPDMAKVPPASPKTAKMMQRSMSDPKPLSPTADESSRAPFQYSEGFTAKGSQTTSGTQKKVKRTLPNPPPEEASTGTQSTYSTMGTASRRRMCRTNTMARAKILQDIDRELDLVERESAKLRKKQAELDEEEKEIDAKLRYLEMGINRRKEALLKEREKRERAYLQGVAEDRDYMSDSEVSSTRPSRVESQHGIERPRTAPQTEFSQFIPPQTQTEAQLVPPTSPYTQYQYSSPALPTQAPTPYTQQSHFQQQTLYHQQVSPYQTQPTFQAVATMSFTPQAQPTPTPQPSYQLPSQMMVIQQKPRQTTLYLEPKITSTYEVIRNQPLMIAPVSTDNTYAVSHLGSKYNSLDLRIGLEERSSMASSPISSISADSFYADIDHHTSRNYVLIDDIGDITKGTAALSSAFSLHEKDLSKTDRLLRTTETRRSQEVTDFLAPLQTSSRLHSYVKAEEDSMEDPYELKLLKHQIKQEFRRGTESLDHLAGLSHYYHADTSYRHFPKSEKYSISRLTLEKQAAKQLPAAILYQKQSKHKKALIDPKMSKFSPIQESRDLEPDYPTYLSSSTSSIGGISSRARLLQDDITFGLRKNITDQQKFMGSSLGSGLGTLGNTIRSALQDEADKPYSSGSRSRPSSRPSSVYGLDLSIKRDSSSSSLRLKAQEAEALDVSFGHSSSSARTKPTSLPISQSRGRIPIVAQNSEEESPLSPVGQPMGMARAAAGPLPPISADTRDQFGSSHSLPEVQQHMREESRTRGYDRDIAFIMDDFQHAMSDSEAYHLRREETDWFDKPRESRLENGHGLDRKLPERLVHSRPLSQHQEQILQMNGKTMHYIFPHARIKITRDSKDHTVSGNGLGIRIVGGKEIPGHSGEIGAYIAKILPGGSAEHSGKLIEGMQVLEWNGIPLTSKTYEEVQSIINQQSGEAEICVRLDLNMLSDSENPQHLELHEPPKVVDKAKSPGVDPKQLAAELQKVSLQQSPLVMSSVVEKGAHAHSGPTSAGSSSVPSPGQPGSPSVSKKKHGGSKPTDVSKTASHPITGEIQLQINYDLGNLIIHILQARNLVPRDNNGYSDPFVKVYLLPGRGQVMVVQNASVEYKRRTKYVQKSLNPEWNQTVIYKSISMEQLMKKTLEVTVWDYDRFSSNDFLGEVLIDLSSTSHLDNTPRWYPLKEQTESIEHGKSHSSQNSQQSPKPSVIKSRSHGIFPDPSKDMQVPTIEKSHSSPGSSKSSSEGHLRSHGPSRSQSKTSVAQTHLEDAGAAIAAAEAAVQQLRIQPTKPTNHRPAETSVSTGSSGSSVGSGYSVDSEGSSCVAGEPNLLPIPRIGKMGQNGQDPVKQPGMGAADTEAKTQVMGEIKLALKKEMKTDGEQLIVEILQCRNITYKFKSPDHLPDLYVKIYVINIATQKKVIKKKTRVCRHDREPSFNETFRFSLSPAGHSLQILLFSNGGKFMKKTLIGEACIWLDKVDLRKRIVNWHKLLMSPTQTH
Dynein light chain 2, cytoplasmic, Q9D0M5, sequence (Q9D0M5 whole entry): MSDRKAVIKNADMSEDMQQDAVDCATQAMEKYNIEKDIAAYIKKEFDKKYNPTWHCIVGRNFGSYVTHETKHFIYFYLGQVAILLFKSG

Small ribosomal subunit protein eS1, P61247
listed as a hit [1]: yes

Actin-related protein 2, P61161
listed as a hit [2]: yes | listed as a hit [3]: yes

Histone H3.2, Q71DI3
listed as a hit [4]: yes | listed as a hit [5]: yes

Ubiquitin-ribosomal protein eS31 fusion protein, P62979
listed as a hit [6]: yes | listed as a hit [7]: yes | listed as a hit [8]: yes

Histone H2A type 1-J, Q99878
listed as a hit [4]: yes | listed as a hit [5]: yes

Large ribosomal subunit protein eL31, P62900
listed as a hit [9]: yes

Histone H1.4, P10412
listed as a hit [10]: yes | listed as a hit [11]: yes | listed as a hit [12]: yes | listed as a hit [13]: yes

Acyl carrier protein, mitochondrial, O14561
listed as a hit [14]: yes | listed as a hit [15]: yes

Actin, cytoplasmic 2, P63261
listed as a hit [16]: yes

Histone H3.3, P84244
listed as a hit [17]: yes

Elongation factor 2, P13639
listed as a hit [18]: yes

Large ribosomal subunit protein mL53, Q96EL3
listed as a hit [19]: yes

Small ribosomal subunit protein uS19, P62841
listed as a hit [20]: yes

Large ribosomal subunit protein uL2, P62917
listed as a hit [21]: yes

Leucine-rich PPR motif-containing protein, mitochondrial, P42704
listed as a hit [22]: yes

Large ribosomal subunit protein uL1, P62906
listed as a hit [23]: yes

Small ribosomal subunit protein eS7, P62082
listed as a hit [24]: yes | listed as a hit [25]: yes

Adenylate kinase 2, mitochondrial, P54819
listed as a hit [26]: yes | listed as a hit [27]: yes

Ras-related protein Rab-14, Q91V41
listed as a hit [28]: yes

P62204
listed as a hit [29]: yes

Dynein light chain 2, cytoplasmic, Q9D0M5
listed as a hit [30]: yes

Ragulator complex protein LAMTOR5, O43504
listed as a hit [31]: yes

Ras-related C3 botulinum toxin substrate 3, P60763
listed as a hit [32]: yes

Small ribosomal subunit protein uS3, P62908
listed as a hit [33]: yes

Small ribosomal subunit protein uS9, P14131
listed as a hit [34]: yes
